# Bioassay records: PubChem, several laboratories
# This is a sample that favours compounds with a hit; in the whole collection about 2.7% have one here.
# SENP8 block-1 – SENP8 (human) protease inhibition; Q96LD8; recombinant SENP8, Nedd8 substrate fluorescence; inhibition, % at 20 µM; 0.64% of 360,000 active; in the data active = inhibition mostly above about 40%, no sharp cut-off; inactive = mostly below about 27%
# HSP90 refold inh – blocks HSP90-mediated luciferase refolding in reticulocyte lysate; Rabbit reticulocyte lysate, luciferase refolding luminescence, 3 h; inhibition, % at 5.6 µM; 0.91% of 290,000 active;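 active = inhibition above the screen-wide mean plus 3 SD, computed separately per campaign, cut at about 16% in these data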;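 also: 0% = DMSO wells and 100% = 60 µM geldanamycin wells; inhibitors lower the luminescence because luciferase stays unfolded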
# SENP8 block-2 – blocks the human protease SENP8 | Q96LD8 | purified SENP8, Z-RLRGG-aminoluciferin cleavage, luminescence | inhibition, % at 10 µM | 1.2% of 330,000 active; in the data active = inhibition above about 50%
# SENP7 block – inhibitors of human SENP7 protease. Q9BQF6. recombinant SENP7, Z-RLRGG-aminoluciferin luminescence, 40 min. inhibition, % at 5 µM. 1.5% of 330,000 active;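 active = inhibition above about 50% at the single test dose, limit read from the data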;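 also: plate controls were DMSO with enzyme for no effect and no enzyme buffer wells for full effect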
# Target sequence (Q9BQF6 706-1050 limits assumed): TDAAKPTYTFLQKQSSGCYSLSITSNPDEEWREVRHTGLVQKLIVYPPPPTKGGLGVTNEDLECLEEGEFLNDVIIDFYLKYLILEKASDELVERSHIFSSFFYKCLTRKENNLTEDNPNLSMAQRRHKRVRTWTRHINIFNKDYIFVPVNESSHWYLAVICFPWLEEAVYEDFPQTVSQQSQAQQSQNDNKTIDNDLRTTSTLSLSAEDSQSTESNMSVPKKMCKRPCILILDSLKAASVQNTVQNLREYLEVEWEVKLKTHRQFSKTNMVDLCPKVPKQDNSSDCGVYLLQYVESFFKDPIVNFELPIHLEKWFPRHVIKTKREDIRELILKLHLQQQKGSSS
# SENP6 block – SENP6 protease inhibition | Q9GZR1 | 1.8% of 330,000 active | AID 2599 | Recombinant SENP6 catalytic domain, aminoluciferin luminescence | inhibition, % at 10 µM;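 active = inhibition above about 50% at the single tested dose, limit read from the data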;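 also: plate controls were DMSO wells with enzyme for no effect and DMSO wells lacking enzyme for full effect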
# SENP8 conf – human SENP8 inhibition, confirmed. Recombinant SENP8, Z-RLRGG-aminoluciferin luminescence, 60 min. 40% of 6,200 active. shares compounds with SENP7 block. inhibition, % at 12.5 µM;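 active = mean inhibition across replicates above about 50%, limit read from the data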
# SENP6 confirm – confirmation of human SENP6 protease inhibitors. shares compounds with SENP7 block. recombinant SENP6, Z-RLRGG-aminoluciferin luminescence. inhibition, % at 12.5 µM. 58% of 6,200 active. AID 488915
# SENP7 confirm – confirmation of human SENP7 protease inhibitors; shares compounds with SENP7 block; recombinant SENP7, Z-RLRGG-aminoluciferin luminescence, 40 min; inhibition, % at 12.5 µM; 69% of 6,200 active
# Casp3 select – caspase-3 inhibition (SENP selectivity assay); shares compounds with SENP7 block; purified caspase-3, Z-DEVD-aminoluciferin luminescence, 60 min; inhibition, % at 12.5 µM; 60% of 6,200 active; AID 488918;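 active = mean inhibition above about 50%, limit read from the data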;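 also: plate controls were enzyme with DMSO for no effect and wells without caspase-3 for full effect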
# SENP luc ctr – interferes with luciferase luminescence in SENP counter-screen | shares compounds with SENP7 block | Pre-incubated SENP8/Z-RLRGG-aminoluciferin, luciferase luminescence interference | inhibition, % at 12.5 µM | 39% of 6,200 active | AID 488919;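 active = mean inhibition above about 50% when retested at one dose, limit read from the data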;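 also: plate controls were DMSO wells with completed reaction for no effect and substrate without enzyme for full effect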
# * hit, by the source's call; . = no result given.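 The calls were made as follows, unless noted: active = mean inhibition above about 50% in the one-dose retest (limit read from the data); inactive = the rest.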
SMILES,SENP8 block-1,HSP90 refold inh,SENP8 block-2,SENP7 block,SENP6 block,SENP8 conf,SENP6 confirm,SENP7 confirm,Casp3 select,SENP luc ctr
CCc1ccc(/C=C2/SC(=S)N(CCCC(=O)Nc3cccc(C(=O)O)c3)C2=O)cc1,35,.,.,.,.,.,.,.,.,.
C=CCOc1c(CNC2CCCC2)cc(Cl)cc1OC,30,-1,4,-1,24,.,.,.,.,.
Cc1noc(C)c1C(=O)OCC(=O)c1cc(C)n(Cc2ccccc2Cl)c1C,8,-2,4,26,68*,2,10,45,30,14
O=C(Nc1nnc(S(=O)(=O)N2CCCC2)s1)c1cccc([N+](=O)[O-])c1,2,-7,34,20,52*,10,30,6,26,2
Clc1ccc(OCc2nc(-c3ccncc3)no2)c(Cl)c1,19,-2,5,25,55*,34,25,65*,26,42
O=c1cc(-c2ccc(O)cc2)oc2ccc3ccccc3c12,-199,.,98*,99*,97*,97*,100*,103*,99*,83*
O=C1C=C(N2CCOCC2)c2cccc3cccc1c23,19,.,.,.,.,.,.,.,.,.
c1ccc(SCc2nc3ccccc3[nH]2)cc1,0,13,13,28,21,.,.,.,.,.
COc1ccc(OCCSc2nc(C)nc3ccccc23)cc1,13,0,-7,-8,-60,.,.,.,.,.
CCOC(=O)c1sc(NC(=O)c2ccc3nc[nH]c3c2)nc1C,-84,9,73*,75*,81*,12,72*,36,26,5
CCn1c(C)nc2cc(C(=O)NNC(=O)CCC3CCCC3)ccc21,14,-2,-2,-4,-9,.,.,.,.,.
O=C(Nc1ccc(F)cc1)c1ccccc1F,12,4,1,2,20,.,.,.,.,.
COc1ccc(-c2cc(C(=O)Nc3ccccc3F)on2)cc1,-1,-4,11,70*,35,22,16,13,16,1
Cc1ccc(/C(N)=N/OC(=O)c2ccco2)cc1,13,8,89*,95*,73*,76*,95*,102*,91*,68*
O=C(Nc1ccc(NC(=O)c2ccccn2)cc1)C(=O)Nc1ccc2c(c1)OCCO2,-39,-1,6,-7,-19,.,.,.,.,.
COc1ccc(NC(=O)Nc2ccc(F)cc2F)cc1,6,5,59*,80*,74*,58*,71*,93*,80*,26
O=C(O)c1ccc(CNC(=O)C2CCN(S(=O)(=O)c3cccs3)CC2)cc1,7,.,.,.,.,.,.,.,.,.
COc1cccc2c1C(=O)c1c(O)c3c(c(O)c1C2=O)C[C@@](O)(C(C)=O)C[C@@H]3O[C@H]1C[C@H](N)[C@H](O)[C@H](C)O1,33,4,.,.,.,.,.,.,.,.
COc1ccc(-c2csc(Nc3ncccc3C)n2)cc1OC,-38,2,14,14,49,.,.,.,.,.
COC(=O)Cc1ccc2sc(-c3ccccc3)nc2c1,0,-3,94*,100*,94*,96*,98*,101*,96*,94*
O=[N+]([O-])c1ccccc1/C=C/c1ccc2ccccc2n1,11,-2,85*,82*,88*,94*,93*,100*,79*,47
CNC(=O)COC(=O)c1c2c(nc3ccccc13)CCC2,-34,5,0,4,-13,.,.,.,.,.
O=[N+]([O-])c1ccc2cn[nH]c2c1,12,-3,0,-4,-10,.,.,.,.,.
CC1(C)CC(C2N3CC4(C)CN2CC(C)(C3)C4=O)CCO1 (stereo not drawn),11,0,-1,-3,3,.,.,.,.,.
CN(C(=O)OC(C)(C)C)c1ccc(-c2nc3ccccc3s2)cc1,-488,.,95*,100*,100*,95*,97*,100*,93*,46
CNC(=O)COC(=O)/C=C/c1nc2ccccc2s1,1,-1,-9,-8,-17,.,.,.,.,.
